# Laboratory results as given in PubChem BioAssay (NCATS).
# Values joined by “and” are separate entries in the source; they are usually repeats but may differ in a detail not shown here. Identical values can stand only once. Results filed as inconclusive are left out. Where a call stands in place of a potency, no number is given. Active and inactive are the calls of the source. Unless noted, calls come from the whole dose curve; as a rule, active = well fitted curve in the direction sought with a large enough effect; inconclusive = small, poorly fitted or top-dose-only effect, or another doubt; inactive = no such curve, though single readings can be large; an effect the other way counts as inactive or inconclusive.
# What was measured:
# [1] = system: PA-1; assay: Primary qHTS to identify gynecologic anti-cancer compounds using libraries of approved drugs and bioactive compounds (AID 1345084); details: Gynecologic cancer cell panel viability, ATPlite luminescence, 48 h; series mostly up to 57.5 µM; note: nearly all actives have a fitted effect of over 55% in size; note: potency is the fitted concentration of half-maximal effect
# How it was run: (§1)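 Luminescence from the ATPlite ATP-monitoring reagent indicates viable cell number; lower signal means cytotoxicity. Cells received compound 16 h after seeding and were exposed for 48 h across five concentrations.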
# [2] = system: SKOV3; assay: as above; details: Gynecologic cancer cell panel viability, ATPlite luminescence, 48 h; series mostly up to 57.5 µM
# How it was run: as §1
# [3] = system: Zika virus NS2B-NS3 protease (unlinked complex); assay: Primary screen GU Rhodamine qHTS for Zika virus inhibitors: Unlinked NS2B-NS3 protease assay (AID 1347159); note: nearly all actives have a fitted effect of over 60% in size; note: potency is the fitted concentration of half-maximal effect
# How it was run: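 Compounds, tested up to 114 microM, were incubated for 15 minutes with 25 nM unlinked NS2B-NS3 protease at pH 8.0. Cleavage of 1.5 microM Rhodamine110 substrate was then followed by fluorescence for 15 minutes.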
# [4] = molecular target: Catechol O-methyltransferase (Homo sapiens) (UniProt P21964); assay: Confirmatory Screen for Target Class Profiling of Small Molecule Inhibitors of Methyltransferases (AID 1745852; calls by dose curve; note: potency is the fitted concentration of half-maximal effect); details: MTase-Glo luminescence, SAH detection, recombinant enzyme; measured here: COMT max response; stronger effect = lower value
# Catechol O-methyltransferase (Homo sapiens), sequence (P21964 whole entry, looked up): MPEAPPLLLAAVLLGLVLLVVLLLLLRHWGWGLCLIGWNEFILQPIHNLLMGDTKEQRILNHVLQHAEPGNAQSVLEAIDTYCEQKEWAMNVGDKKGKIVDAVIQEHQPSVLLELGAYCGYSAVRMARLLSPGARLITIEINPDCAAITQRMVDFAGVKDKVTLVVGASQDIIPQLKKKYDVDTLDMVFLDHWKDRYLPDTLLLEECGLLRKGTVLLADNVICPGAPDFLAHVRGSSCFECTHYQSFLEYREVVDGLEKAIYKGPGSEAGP
# [5] = molecular target: Guanidinoacetate N-methyltransferase (Homo sapiens) (UniProt Q14353); assay: as above; details: activity change, negative = inhibition: at 57.3 µM (top of the series) unless noted
# [6] = molecular target: Nicotinamide N-methyltransferase (Homo sapiens) (UniProt P40261); assay: as above; details: MTase-Glo luminescence, SAH detection, recombinant enzyme; measured here: NNMT max response; stronger effect = lower value
# Nicotinamide N-methyltransferase (Homo sapiens), sequence (P40261 whole entry, looked up): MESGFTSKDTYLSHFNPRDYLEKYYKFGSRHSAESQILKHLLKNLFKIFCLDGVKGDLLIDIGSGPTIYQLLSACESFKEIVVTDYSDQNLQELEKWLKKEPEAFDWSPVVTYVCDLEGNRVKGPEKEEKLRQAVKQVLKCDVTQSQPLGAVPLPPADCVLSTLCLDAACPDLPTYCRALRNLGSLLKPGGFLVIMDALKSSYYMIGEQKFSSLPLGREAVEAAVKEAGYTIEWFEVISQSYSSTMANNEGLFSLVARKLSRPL
# [7] = molecular target: Phenylethanolamine N-methyltransferase (Homo sapiens) (UniProt P11086); assay: as above; details: MTase-Glo luminescence, SAH detection, recombinant enzyme; measured here: PNMT max response; stronger effect = lower value
# Phenylethanolamine N-methyltransferase (Homo sapiens), sequence (P11086 whole entry, looked up): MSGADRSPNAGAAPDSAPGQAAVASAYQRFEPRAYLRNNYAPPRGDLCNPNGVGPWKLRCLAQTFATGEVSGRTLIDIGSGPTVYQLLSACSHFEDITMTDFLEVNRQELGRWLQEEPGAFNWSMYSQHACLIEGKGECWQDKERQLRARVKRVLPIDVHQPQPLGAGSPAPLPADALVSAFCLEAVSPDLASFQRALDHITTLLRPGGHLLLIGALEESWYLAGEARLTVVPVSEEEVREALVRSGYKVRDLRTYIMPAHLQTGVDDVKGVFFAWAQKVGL
# [8] = molecular target: Cytochrome P450 2D6 (Homo sapiens) (UniProt P10635); assay: Cytochrome P450 family 2 subfamily D member 6 (CYP2D6) small molecule antagonists: luciferase biochemical (cell-free) qHTS assay (AID 1645840; active = well fitted curve in the direction sought with a large enough effect in the repeat runs; an effect the other way counts as inactive or inconclusive; note: potency is the fitted concentration of half-maximal effect; nearly all actives have a fitted effect of over 55% in size)
# Cytochrome P450 2D6 (Homo sapiens), sequence (P10635 whole entry, looked up): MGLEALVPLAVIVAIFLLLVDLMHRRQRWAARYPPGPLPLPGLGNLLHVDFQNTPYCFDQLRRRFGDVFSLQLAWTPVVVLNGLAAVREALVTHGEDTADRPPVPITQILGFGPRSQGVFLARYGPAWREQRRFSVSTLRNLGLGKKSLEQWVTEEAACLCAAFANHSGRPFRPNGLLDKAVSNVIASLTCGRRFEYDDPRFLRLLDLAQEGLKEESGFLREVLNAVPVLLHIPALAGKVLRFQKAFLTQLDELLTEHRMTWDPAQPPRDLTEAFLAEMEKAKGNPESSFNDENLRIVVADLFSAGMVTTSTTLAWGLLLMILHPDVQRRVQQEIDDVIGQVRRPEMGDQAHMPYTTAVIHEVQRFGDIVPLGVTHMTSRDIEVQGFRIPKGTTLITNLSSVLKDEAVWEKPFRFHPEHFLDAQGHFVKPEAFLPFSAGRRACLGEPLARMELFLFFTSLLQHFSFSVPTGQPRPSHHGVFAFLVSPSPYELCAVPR
# How it was run: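 P450-Glo luminescent screen: recombinant CYP2D6 enzyme–proluciferin substrate mix preincubated with compound 10 min at room temperature, then NADPH regeneration added for 1 h at room temperature. Detection reagent added for 20 min; luciferin light read as relative luminescence units.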
# [9] = molecular target: Cytochrome P450 2C9 (Homo sapiens) (UniProt P11712); assay: Cytochrome P450 family 2 subfamily C member 9 (CYP2C9) small molecule antagonists: luciferase biochemical (cell-free) qHTS assay (AID 1645842; active = well fitted curve in the direction sought with a large enough effect in the repeat runs; an effect the other way counts as inactive or inconclusive; note: potency is the fitted concentration of half-maximal effect; nearly all actives have a fitted effect of over 55% in size)
# Cytochrome P450 2C9 (Homo sapiens), sequence (P11712 whole entry, looked up): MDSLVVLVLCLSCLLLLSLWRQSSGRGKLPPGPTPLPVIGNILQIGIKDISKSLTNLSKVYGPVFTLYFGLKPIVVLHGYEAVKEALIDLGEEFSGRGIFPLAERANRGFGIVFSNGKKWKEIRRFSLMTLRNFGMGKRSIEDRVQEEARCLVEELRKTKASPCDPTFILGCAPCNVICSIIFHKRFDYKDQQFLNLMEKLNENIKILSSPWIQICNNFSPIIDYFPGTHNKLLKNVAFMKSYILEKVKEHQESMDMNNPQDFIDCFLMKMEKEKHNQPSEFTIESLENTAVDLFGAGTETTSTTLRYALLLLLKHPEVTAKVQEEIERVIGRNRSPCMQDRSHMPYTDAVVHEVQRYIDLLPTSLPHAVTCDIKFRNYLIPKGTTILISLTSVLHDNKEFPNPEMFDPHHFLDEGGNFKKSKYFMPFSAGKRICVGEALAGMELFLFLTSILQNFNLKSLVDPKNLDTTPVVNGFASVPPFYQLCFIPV
# How it was run: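 Luminescence, after 20 min with luciferin detection reagent, reflected CYP2C9 turnover during a 1 h NADPH-driven reaction at 37C. Enzyme-substrate mix contained 0.4% bovine serum albumin and was preincubated with compound 10 min at room temperature.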
# [10] = P-glycoprotein substrates identified in KB-8-5-11 adenocarcinoma cell line, qHTS therapeutic library screen (AID 1346987); note: potency is the fitted concentration of half-maximal effect; nearly all actives have a fitted effect of over 65% in size
# How it was run: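 KB-8-5-11, a colchicine-selected P-gp-overexpressing KB-3-1 subline, was grown without colchicine for the assay. Cells were seeded at 500 cells/well, dosed in concentration-response and incubated 72 h at 37 degree C, 5% CO2. Viability was read by CellTiter-Glo luminescence.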
# [11] = qHTS to identify inhibitors of the type 1 interferon - major histocompatibility complex class I in skeletal muscle: primary screen against the NCATS Mechanism Interrogation Plate v5.0 (MIPE) Libary (AID 1347411); note: nearly all actives have a fitted effect of over 65% in size
# How it was run: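 Immortalized human myoblasts (C25cl48) with HiBit knocked into endogenous HLA-B*08:01 were stimulated with 4 ng/ml IFN-beta and given compounds in 11-point 1:3 titration from 46 uM. After 24 h at 37 C, lytic HiBiT luminescence was read.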
# [12] = qHTS drug screen for cell cycle checkpoint inhibitors in PARPi-resistant BRCA-mutant ovarian cancer cell lines. (AID 1963452; calls by dose curve); details: PEO1/OlaR viability, CellTiter-Glo luminescence, 96 h, stronger effect = lower value
# How it was run: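 PEO1, PEO4 and PEO1/OlaR ovarian cancer cells, 600 per well, exposed 96 h at 37C to a dilution series. Viability read by CellTiter-Glo luminescence, normalized to DMSO and empty wells; activity summarized as Z-AUC.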
# [13] = Tertiary RLuc qRT-PCR qHTS assay for Zika virus inhibitors (AID 1347169); note: potency is the fitted concentration of half-maximal effect; nearly all actives have a fitted effect of over 55% in size
# How it was run: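 Inhibition of ZIKV-RLuc replication in Vero cells, read as Renilla luminescence 1-1.5 hrs after live-cell substrate addition, following 48-72 hrs infection at MOI 1-2 in presence of compound.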
# [14] = Drug repurposing screens with cells derived from glioblastoma tumor samples (AID 1345199); details: GBM patient neurospheres viability, ATP luminescence, 48 h; note: nearly all actives have a fitted effect of over 40% in size; note: potency is the fitted concentration of half-maximal effect
# How it was run: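 Four patient lines of CD133+ GBM neurospheres were screened at several concentrations; hits were retested in those lines plus three slower-growing GBM lines, using 48-hour treatment and ATP-based viability.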
smiles,measurement,setting,value
CC(C)c1ccc(NC(=O)C(c2ccccc2)N(C)C(=O)Cc2c[nH]c3ccccc23)cc1 (stereo unspecified),Potency,[1],inactive
same,Potency,[2],inactive
CN(C)CC(=O)Nc1ccc2[nH]c(=O)c3ccccc3c2c1,Potency,[3],inactive
same,Potency,[2],inactive
CC1=CC(=O)[C@@]2(C(C)C)C[C@@H]12,Potency,[3],2.51 µM (active)
same,activity,[4],-4.64%
same,Potency,[5],48.2 µM (active)
same,activity,[6],-30.7%
same,activity,[7],-13.4%
same,Potency,[2],inactive
COc1ccc(C2(CNC(=O)[C@](C)(Cc3c[nH]c4ccccc34)NC(=O)Nc3ccc([N+](=O)[O-])cc3)CCCCC2)nc1,Potency,[8],3.01 µM (active)
same,Potency,[9],2.68 µM (active)
same,Potency,[1],inactive
CNc1cc(OC)c(C(=O)N[C@@H]2CCN(Cc3ccccc3)[C@@H]2C)cc1Cl,Potency,[3],inactive
same,Potency,[8],0.107 µM (active)
same,Potency,[9],8.49 µM (active)
same,Potency,[1],inactive
same,Potency,[2],inactive
CCC(=O)Nc1cccc(Oc2nc(Nc3ccc(N4CCN(C)CC4)cc3OC)ncc2Cl)c1,Potency,[10],16.4 µM (active)
same,Potency,[3],inactive
same,Potency,[11],inactive
same,Z-AUC,[12],-0.15 (inactive)
same,Z-AUC,[12]; measured here: PEO1 parental Z-AUC,0.187
same,Z-AUC,[12]; measured here: PEO4 Z-AUC,0.383
CC1(C)SC2C(NC(=O)[C@H](NC(=O)N3CCNC3=O)c3ccccc3)C(=O)N2C1C(=O)O (stereo partly specified),Potency,[1],inactive
c1ccc(-c2cnc(Nc3ccc(OCCN4CCCC4)cc3)s2)cc1,Potency,[10],16.4 µM (active)
same,Potency,[2],35.5 µM (active)
C[C@H](NC(=O)C(C)(C)Oc1ccc(C(F)(F)F)cn1)[C@@H](Cc1ccc(Cl)cc1)c1cccc(C#N)c1,Potency,[10],14.6 µM (active)
same,Potency,[3],inactive
same,Potency,[1],inactive
Cc1c(C(=O)NCCCO)cnn1-c1nc(-c2cccc(C(F)(F)F)c2)cs1,Potency,[3],inactive
same,Potency,[1],inactive
CN([C@H]1c2cc(OCCCC(F)(F)F)ccc2OC(C)(C)[C@@H]1O)S(C)(=O)=O,Potency,[3],inactive
same,Potency,[1],inactive
C=C(C(=O)O)C1CC2=C(C)C(=O)CC2C(C)CC1O (stereo unspecified),Potency,[2],inactive
CCN(CC)Cc1cccc(/C=C/c2nc3ccc(F)cc3c(=O)n2-c2ccccc2Cl)n1,Potency,[3],inactive
same,Potency,[2],20 µM (active)
CC(C)n1cnc2c(Nc3cccc(Cl)c3)nc(NCCO)nc21,Potency,[10],14.6 µM (active)
same,Potency,[3],inactive
same,Potency,[9],9.52 µM (active)
same,Potency,[1],inactive
O=C(CC1NCCC[C@H]1O)Cn1cnc2cc(Br)c(Cl)cc2c1=O (stereo partly specified),Potency,[3],inactive
same,Potency,[2],inactive
Cc1nnsc1C(=O)Nc1ccc(-n2nc(C(F)(F)F)cc2C(F)(F)F)cc1,Potency,[9],15.1 µM (active)
same,Potency,[1],inactive
same,Potency,[2],inactive
CC(=O)N1CCN([C@H]2CCN(C(=O)N(C)[C@H](C)c3cc(C(F)(F)F)cc(C(F)(F)F)c3)[C@@H](c3ccc(F)cc3C)C2)CC1,Potency,[1],inactive
same,Potency,[2],inactive
COc1cc(-c2cc(-c3cccc(O)c3)cnc2N)cc(OC)c1OC,Potency,[9],0.849 µM (active)
same,Potency,[1],inactive
COc1ccc(NS(=O)(=O)c2sc3ccc(Cl)cc3c2C)cc1N1CCNCC1,Potency,[8],23.9 µM (active)
same,Potency,[1],inactive
same,Potency,[2],inactive
O=C(Nc1cccc(C(F)(F)F)c1)c1ccccc1NCc1ccncc1,Potency,[3],inactive
C[C@@H](CN1CCC(n2c(=O)[nH]c3cc(Cl)ccc32)CC1)NC(=O)c1ccc2ccccc2c1,Potency,[10],18.4 µM (active)
same,Potency,[3],inactive
same,Potency,[8],10.7 µM (active)
same,Potency,[9],0.239 µM (active)
same,Potency,[2],inactive
C=C1C(=O)O[C@@H]2C[C@@]3(C)CCC[C@H](C)C3=C[C@H]12,Potency,[10],14.6 µM (active)
same,Potency,[3],inactive
same,Potency,[1],inactive
CC1(C)SC2C(NC(=O)[C@H](C(=O)O)c3ccsc3)C(=O)N2C1C(=O)O (stereo partly specified),Potency,[1],inactive
CC[C@H](C)[C@H]1O[C@]2(CC[C@@H]1C)C[C@@H]1C[C@@H](C/C=C(\C)[C@@H](O[C@H]3C[C@H](OC)[C@@H](O[C@H]4C[C@H](OC)[C@@H](O)[C@H](C)O4)[C@H](C)O3)[C@@H](C)/C=C/C=C3\CO[C@@H]4[C@H](O)C(C)=C[C@@H](C(=O)O1)[C@]34O)O2,Potency,[13],41.5 nM (active) and 2.62 µM (active)
same,Potency,[1],inactive
same,Potency,[2],inactive
same,"activity, negative = cell killing","[14]; at 46.1 µM (top of the series), tumour line C",-34.4% (inactive)
same,Potency,[14]; tumour line A,1.12 µM (active)
same,Potency,[14]; tumour line B,3.98 µM (active)
same,Potency,[14]; tumour line D,2.82 µM (active)
COc1ccc(-c2nc(-c3cc(C(F)(F)F)cc(C(F)(F)F)c3)n(Cc3ccc(C(N)=O)cc3)c2-c2ccc(OC)cc2)cc1,Potency,[3],inactive
same,Potency,[9],5.35 µM (active)
same,activity,[4],0.0984%
same,"activity change, negative = inhibition",[5],-0.694%
same,activity,[6],-7.68%
same,activity,[7],-1.33%
same,Potency,[1],inactive
same,Potency,[2],inactive
COc1ccc2c(c1)CN(C(=O)CCN1CCC(Cc3ccccc3)CC1)CCS2,Potency,[10],6.32 µM (active)
same,Potency,[8],0.536 µM (active)
same,Potency,[1],inactive
